Results published in publication PMC11062922 (Nature Chemical Biology, 2023).

test system: PKN3; settings: read-out: Rep 2; hek293t cells
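Further: NanoBRET target engagement in HEK293T cells transiently expressing full-length PKN3 with C-terminal NanoLuc, displacement of fluorescent tracer K5 (500 nM), BRET read after 2 h equilibration at 37 °C.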

Compound | IC50 [nM]
Cl.NCc1ccc(-c2nc(-c3ccc(Cl)c(O)c3)c(-c3ccncc3)[nH]2)cc1 [SB-476429-A] | 211
Fc1ccc(-c2c(-c3ccncc3)[nH]c3cccnc23)cc1 [RO1153853-000] | 951
Cc1cccc(-c2nc(Nc3ccncc3)c3sccc3n2)n1 [GW869641X] | 472
Cc1cccc2c(-c3ccncn3)c(-c3ccc(F)cc3)nn12 [GW515532X] | 922
CCn1c(-c2nonc2N)nc2c(C#CC(C)(C)O)nc(OCCNC)cc21.Cl [GSK949675A] | 441
Cl.ON=C1CCc2cc(-c3nc(C4CCNCC4)[nH]c3-c3ccncc3)ccc21 [SB-614067-R] | 20600
CCn1c(-c2nonc2N)nc2c(C#CC(C)(C)O)nc(CN3CCCC3)cc21 [GSK1000163A] | 9200
CCn1c(-c2nonc2N)nc2c(C#CC(C)(C)O)nc(OCCN)cc21.CCn1c(-c2nonc2N)nc2c(C#CC(C)(C)O)nc(OCCN)cc21.Cl.Cl [GSK902056A] | 56.5
CCOc1nccc2c1nc(-c1nonc1N)n2CC [SB-737198] | > 50000
CCn1c(-c2nonc2N)nc2c(-c3ccccc3)ncc(OCCCN)c21.CCn1c(-c2nonc2N)nc2c(-c3ccccc3)ncc(OCCCN)c21.O=C(O)C(F)(F)F.O=C(O)C(F)(F)F [GSK260205A] | 6.19
LY3009120 | 1230
CCn1c(-c2nonc2N)nc2c(C#CC(C)(C)O)nc(OC[C@@H](N)c3ccccc3)cc21 [GSK938890A] | 31.2
CCn1c(-c2nonc2N)nc2c(C#CCN)ncc(OCCCN)c21.O=C(O)C(F)(F)F [GSK561866B] | 11200
COc1cccc2c(-c3ccncc3)c(-c3ccc(F)cc3)nn12 [GW468513X] | 552

same assay, conditions: read-out: Rep 3; hek293t cells

Compound | IC50 [nM]
Cl.NCc1ccc(-c2nc(-c3ccc(Cl)c(O)c3)c(-c3ccncc3)[nH]2)cc1 [SB-476429-A] | 86.7
Fc1ccc(-c2c(-c3ccncc3)[nH]c3cccnc23)cc1 [RO1153853-000] | 164
CCn1c(-c2nonc2N)nc2c(C#CC(C)(C)O)nc(OCCNC)cc21.Cl [GSK949675A] | 149
Cl.ON=C1CCc2cc(-c3nc(C4CCNCC4)[nH]c3-c3ccncc3)ccc21 [SB-614067-R] | 50100
CCn1c(-c2nonc2N)nc2c(C#CC(C)(C)O)nc(CN3CCCC3)cc21 [GSK1000163A] | 6130
CCn1c(-c2nonc2N)nc2c(C#CC(C)(C)O)nc(OCCN)cc21.CCn1c(-c2nonc2N)nc2c(C#CC(C)(C)O)nc(OCCN)cc21.Cl.Cl [GSK902056A] | 27
CCOc1nccc2c1nc(-c1nonc1N)n2CC [SB-737198] | > 50000
CCn1c(-c2nonc2N)nc2c(-c3ccccc3)ncc(OCCCN)c21.CCn1c(-c2nonc2N)nc2c(-c3ccccc3)ncc(OCCCN)c21.O=C(O)C(F)(F)F.O=C(O)C(F)(F)F [GSK260205A] | 6.22
LY3009120 | 112
CCn1c(-c2nonc2N)nc2c(C#CC(C)(C)O)nc(OC[C@@H](N)c3ccccc3)cc21 [GSK938890A] | 28.1
CCn1c(-c2nonc2N)nc2c(C#CCN)ncc(OCCCN)c21.O=C(O)C(F)(F)F [GSK561866B] | 4910
